Test results: PubChem BioAssay (NCI)
The panel holds about 83,000 compounds, 20% with a hit somewhere; the sample as a whole holds those more often.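 Each cell line was grown in a 96-well plate and treated with one concentration of compound for 48 hours. Values below 10 were considered active.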 A number with no mark means an inactive call. Activity calls are given as the source filed them.

Columns and labels:
Assay in all cases: NCI-60 one-dose screen, 48 h (100 = growth as untreated, 0 = no growth, -100 = all killed)
Conditions in all cases: 10 µM unless noted
NCI-H23 lung = test system: NCI-H23 lung
NCI-H226 lung = test system: NCI-H226 lung
NCI-H322M lung = test system: NCI-H322M lung
HOP-62 NSCLC = test system: HOP-62 NSCLC
NCI-H460 lung = test system: NCI-H460 lung
HOP-92 NSCLC = test system: HOP-92 NSCLC
NCI-H522 lung = test system: NCI-H522 lung
A549/ATCC NSCLC = test system: A549/ATCC NSCLC
786-0 renal = test system: 786-0 renal
COLO 205 colon = test system: COLO 205 colon

Row | SMILES | growth (NCI-H23 lung) | growth (NCI-H226 lung) | growth (NCI-H322M lung) | growth (HOP-62 NSCLC) | growth (NCI-H460 lung) | growth (HOP-92 NSCLC) | growth (NCI-H522 lung) | growth (A549/ATCC NSCLC) | growth (786-0 renal) | growth (COLO 205 colon)
1 | O=C1NC(=O)c2c1c1c3cc(Br)ccc3[nH]c1c1oc3ccc(F)cc3c21 | -23.6% (active) | -0.591% (active) | -11.8% (active) | -42% (active) | -82.6% (active) | -53.2% (active) | -61.6% (active) | 53.5% | -40.8% (active) | 30.1%
2 | COc1ccc(C(=O)/C=C/c2ccc3ccccc3c2)cc1S(N)(=O)=O | -23.7% (active) | 20.1% | 11.3% | -30.1% (active) | 2.36% (active) | 24.9% | -62.9% (active) | -78.4% (active) | -89.2% (active) | -76.3% (active)
3 | CCN(CC)CCOc1ccc(Nc2ncc3cc(-c4ccc(O)c(C#N)c4)c(=O)n(C)c3n2)cc1 | 98% | 49.3% | 96.9% | 91.1% | 85.3% | -5.3% (active) | 83.1% | 94.8% | -51.2% (active) | 36.2%
4 | COc1ccc(-c2nc(SCC(C)C)nc(NCCc3c[nH]c4ccccc34)c2C#N)cc1 | 73.9% | 45.1% | 87.7% | 55.2% | 36.6% | 50.3% | 62.5% | 76.6% | 56.6% | 76.1%
5 | O=c1[nH]c2ccccc2cc1CSc1nccc(-c2ccc3ccccc3c2)n1 | 77.8% | 70.4% | 96% | 71.5% | 77% | 68.5% | 49.6% | 56.8% | 78.3% | 83.3%
6 | CN(C)CCn1c2ccccc2c2nc3ccc([N+](=O)[O-])cc3nc21 | -9.77% (active) | -21.2% (active) | 11.3% | -19.3% (active) | 4.86% (active) | 28.9% | -25.2% (active) | -50% (active) | 1.77% (active) | 3.88% (active)
7 | N#Cc1c(-c2cccc3ccccc23)cc(-c2cccc(OCC(=O)O)c2)[nH]c1=O | 97.7% | 93.6% | 96.1% | 105% | 101% | 98.6% | 97.9% | 94.6% | 101% | 106%
8 | COc1ccc(C(=O)/C=C/c2ccc(OCc3ccc(F)cc3)c(OC)c2)cc1OC | 26.5% | 46.3% | 7.43% (active) | 26.6% | 14.8% | -14.8% (active) | 2.98% (active) | 11.9% | 37.4% | 29.9%
9 | O=C(NNc1nc2cc(C(F)(F)F)ccc2n2cccc12)c1cnccn1 | -27.5% (active) | -53.5% (active) | -13.6% (active) | -73.4% (active) | -30.3% (active) | -74% (active) | -60.2% (active) | -60.5% (active) | -99.1% (active) | -72.3% (active)
10 | Cc1cc2c(cc1Cl)C(=O)/C(=C/c1ccccc1)O2 | 0.835% (active) | 14.6% | 73.5% | 21.8% | 24.6% | 44.4% | -75% (active) | -59.7% (active) | -38.5% (active) | 32.7%
